From PubChem BioAssay
A549 tox: Nrf2 qHTS screen for inhibitors: counterscreen for cytotoxicity. AID 504648, 2011. A549 ARE-Fluc cells, CellTiter-Fluor viability, 18-24 h. Potency, µM (titrated, usually from 46 µM), for inactives: at the highest dose activity change, negative = cytotoxicity, most hits filed as inhibitors. actives 0.16% (n = 390,000); further: potency means the concentration at half of the fitted maximal effect; on the % scale 0 is the no-effect control and ±100 the full control effect
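Cytotoxicity counterscreen: CellTiter-Fluor fluorescence was measured in A549 ARE_Fluc cells after 18-24 h of compound exposure in a concentration series. The subsequent BugLite luminescent read reports ARE-luciferase activity.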
B2AR arrestin: qHTS assay of beta-arrestin-biased ligands of beta2-adrenergic receptor. Potency, µM (titrated, usually from 46.1 µM), inactives show top-dose activation, actives largely listed as activators. AID 492947, 2010. Beta-2 adrenergic receptor (Homo sapiens), P07550. beta-arrestin recruitment to beta2AR, cell-based reporter. actives 0.02% (n = 330,000);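 further: potency means the concentration at half of the fitted maximal effect; 0% = DMSO controls and full agonism = EC100 isoproterenol or metaproterenol; nearly all actives have a fitted effect of over 65% in size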
Target sequence (P07550 whole entry, looked up): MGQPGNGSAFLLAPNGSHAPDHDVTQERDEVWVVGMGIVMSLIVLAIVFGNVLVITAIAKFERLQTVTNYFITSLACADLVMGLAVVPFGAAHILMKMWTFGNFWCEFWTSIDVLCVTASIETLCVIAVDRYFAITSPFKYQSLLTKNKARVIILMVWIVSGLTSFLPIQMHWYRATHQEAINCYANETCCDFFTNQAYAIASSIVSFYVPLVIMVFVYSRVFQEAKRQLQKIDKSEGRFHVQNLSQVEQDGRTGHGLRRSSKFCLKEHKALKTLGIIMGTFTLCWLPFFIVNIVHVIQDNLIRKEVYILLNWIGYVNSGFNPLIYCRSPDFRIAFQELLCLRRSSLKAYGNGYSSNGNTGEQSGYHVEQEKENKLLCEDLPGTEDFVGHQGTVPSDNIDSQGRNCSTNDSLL
miR-21 reporter: qHTS Assay for Modulators of miRNAs and/orActivators of miR-21 | Potency, µM (doses to about 38.3 µM), without a hit: top-dose activity change, positive = activation, usual class: activators | HeLa miR-21 FLuc reporter, luciferase, 48 h | 340,000 tested, under 10 active;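 further: % of control where 0% means no effect; miR-21 action dims this reporter so a rising signal means less miR-21 action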
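HeLa cells stably expressing CMV-driven firefly luciferase with a downstream miR-21 binding sequence, endogenously expressing miR-21, were treated with titrations (up to about 40uM final) for 48 hours at 37 degree Celsius. Luciferase luminescence was read after lysis.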
Nrf2 block: Nrf2 qHTS screen for inhibitors; actives 2.1% (n = 360,000); A549 ARE-Fluc reporter, luciferase luminescence, 18-24 h; Potency, µM (titrated, usually from 46 µM), without a hit: at the top dose activity change, negative = inhibition, hits mostly inhibitors; further: potency means the concentration at half of the fitted maximal effect; on the % scale 0 is the no-effect control and ±100 the full control effect; nearly all actives have a fitted effect of over 60% in size
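A549 ARE_Fluc cells (5000/well, 5% FBS OPTI-MEM) pre-incubated 2 h, then treated with compounds 18-24 h at 37C/5% CO2 in concentration-response. CellTiter-Fluor viability read first; BugLite luciferase luminescence after 15 min at room temperature gives Nrf2 activity.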
Nrf2 activator: qHTS of Nrf2 Activators; AREc32 ARE-luciferase reporter (MCF7-derived line), luminescence, 24 h; Potency, µM (top dose mostly 46.1 µM), without a hit: at the highest dose activation, usual class: activators; actives 0.31% (n = 410,000); AID 624171, 2012; further: potency means the concentration at half of the fitted maximal effect; % of control where 0% means no effect; nearly all actives have a fitted effect of over 65% in size
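Each well held 1000 AREc32 cells, which were incubated with compound for 24 hr at 37 deg C after overnight attachment, and ARE reporter activity was quantified by firefly luciferase luminescence.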
* = called active by the depositor; [ ] = another dose, or the depositor's remark. In the library only some 2.2% were active in any assay of this set; here they are far more common. The call rests on the fitted dose curve; in most records, active means well fitted curve in the direction sought with a large enough effect; inconclusive means small, poorly fitted or top-dose-only effect, or another doubt; inactive means no such curve, though single readings can be large; an effect the other way counts as inactive or inconclusive.

Results for OCc1cccc[n+]1CCc1ccccc1 ?
A549 tox: -2%; Nrf2 block: 7.3µM*; Nrf2 activator: 0%

What do the screens show for `CC(C)(O)/C=C/C(=O)C(C)(O)C1C(O)CC2(C)C3CC=C4C(C=C(O)C(=O)C4(C)C)C3(C)C(=O)CC12C` (centres undefined)?
A549 tox: 2.3µM*; Nrf2 block: 1.5µM*; Nrf2 activator: -2%

What do the screens show for `CCOC(=O)C1(CCc2ccccc2)CCN(Cc2cccc3c2OCO3)CC1`?
A549 tox: 2%; B2AR arrestin: 0%; miR-21 reporter: 5%; Nrf2 block: inconclusive; Nrf2 activator: -1%[9.22 µM]

How did CCCCN1CCS(=O)(=O)N(Cc2ccccc2Br)CC(C(=O)OC)C1 (centres undefined) do in these assays?
A549 tox: -3%; B2AR arrestin: -1%; Nrf2 block: 12%; Nrf2 activator: inconclusive

What do the screens show for `CC(C)(C)n1ncc2c(=O)n(Cc3cccc(Cn4cnc5c(cnn5C(C)(C)C)c4=O)c3F)cnc21`?
A549 tox: inconclusive; B2AR arrestin: -1%; Nrf2 block: 5.2µM*; Nrf2 activator: 3%

How did O=C(N/N=C\c1ccc(COc2ccc([N+](=O)[O-])cc2)o1)c1cccc(Cl)c1 do in these assays?
A549 tox: -13%; B2AR arrestin: 0%; miR-21 reporter: -9%; Nrf2 block: inconclusive; Nrf2 activator: 2%

Results for Cc1ccc(-n2ncc(C(=O)N3CCN(c4ccc(Cl)cc4)CC3)c2C2CCN(C(=O)OC(C)(C)C)CC2)c(C)c1 ?
A549 tox: -28%; miR-21 reporter: 9%; Nrf2 block: 15µM*; Nrf2 activator: 0%

Results for COC(=O)C1=C(c2cccc(OCc3ccccc3)c2)C[C@@H]2CC[C@H]1N2C(=O)NCc1ccc(Cl)cc1 ?
A549 tox: -13%; B2AR arrestin: 0%; Nrf2 block: 23µM*; Nrf2 activator: -1%

What do the screens show for `CN(C(=O)CSc1nc2ccc(NC(=O)COc3ccc(Cl)cc3)cc2s1)c1ccccc1`?
A549 tox: -18%; miR-21 reporter: inconclusive; Nrf2 block: 15µM*; Nrf2 activator: 2%

What do the screens show for `CCOc1ccc(/C=C/c2nc(C#N)c(NCc3ccccc3)o2)cc1`?
A549 tox: -17%; miR-21 reporter: inconclusive; Nrf2 block: 9%; Nrf2 activator: 4%

How did O=C(OCc1cc(=O)n2nc(C3CC3)sc2n1)c1ccc(NC(=O)c2ccccc2Cl)cc1 do in these assays?
A549 tox: -17%; miR-21 reporter: inconclusive; Nrf2 activator: 2%

Results for Cc1ccc(S(=O)(=O)c2nnn3c2nc(N2CCC(C(N)=O)CC2)c2cc(Cl)ccc23)cc1C ?
A549 tox: -5%; miR-21 reporter: -12%; Nrf2 block: inconclusive; Nrf2 activator: 0%

Results for O=C(C1CCCN(S(=O)(=O)c2cccc3nsnc23)C1)N1CCC2(CC1)OCCO2 (centres undefined) ?
A549 tox: 0%; B2AR arrestin: 0%; miR-21 reporter: -1%; Nrf2 block: 6%; Nrf2 activator: 0%

Results for COC(=O)C1=C(c2ccc(OCc3ccccc3)cc2)C[C@@H]2CC[C@H]1N2C(=O)NCc1ccc(OC)cc1 ?
Nrf2 activator: 2%

What do the screens show for `COC(=O)C1=C(c2ccc(-c3ccccc3)c(F)c2)C[C@@H]2CC[C@H]1N2C(=O)NCC1CC1`?
A549 tox: inconclusive; B2AR arrestin: 10%; Nrf2 block: 13µM*; Nrf2 activator: -1%

How did CN(Cc1ccccc1)C(=O)c1ccc(NC(=O)C2CCN(C(=O)OC(C)(C)C)CC2)cc1 do in these assays?
A549 tox: -5%; B2AR arrestin: 0%; Nrf2 block: 16µM*; Nrf2 activator: 3%

Results for CC(=O)O[C@H]1C[C@@H]2OC3C=C(C)CCC3(C)[C@@]1(C)[C@@]21CO1 (some centres undefined) ?
Nrf2 block: 6.5µM*; Nrf2 activator: -2%

How did C[C@]12CC[C@H]3C(CCC4(O)CC(O)CC[C@]34C=O)C1=CC[C@H]2c1ccc(=O)oc1 (some centres undefined) do in these assays?
A549 tox: -25%; B2AR arrestin: 0%; miR-21 reporter: inconclusive; Nrf2 block: inconclusive; Nrf2 activator: -3%

What do the screens show for `O=C1C=CC2C3C(=O)N(c4ccccc4)C(=O)C3C1N2Cc1ccccc1` (centres undefined)?
A549 tox: 0%; Nrf2 block: 13%; Nrf2 activator: inconclusive

Results for COc1cc(CN2CCN(c3cc(C)ccc3C)CC2)ccc1O ?
A549 tox: -2%; B2AR arrestin: 0%; miR-21 reporter: 25%; Nrf2 block: 10%; Nrf2 activator: 22%

What do the screens show for `O=C(Oc1ccc2ccc(OC(=O)N3CCCCCC3)cc2c1)N1CCCCCC1`?
A549 tox: -6%; B2AR arrestin: 0%; miR-21 reporter: -13%; Nrf2 block: inconclusive; Nrf2 activator: 2%

Results for CCCCCn1c(=O)c(C(=O)NCc2ccc(Cl)cc2)c(O)c2ccccc21 ?
A549 tox: -2%; B2AR arrestin: 0%; miR-21 reporter: 0%; Nrf2 block: inconclusive; Nrf2 activator: 0%

Results for CC(CNC(=O)c1ccc(CSc2nc3ccncc3n2Cc2ccc(F)cc2)cc1)c1ccccc1 (centres undefined) ?
A549 tox: -9%; miR-21 reporter: 27%; Nrf2 block: 23µM*; Nrf2 activator: 3%

How did COC(=O)C1=C(c2cccc(OCc3ccccc3)c2)C[C@@H]2CC[C@H]1N2C(=O)NCc1ccccc1OC do in these assays?
A549 tox: inconclusive; B2AR arrestin: 3%; Nrf2 block: 21µM*; Nrf2 activator: 3%

How did COc1ccc2nc(NC(=O)c3nc(S(=O)(=O)Cc4cccc(C)c4)ncc3Cl)sc2c1 do in these assays?
A549 tox: -29%; miR-21 reporter: inconclusive; Nrf2 block: -16%; Nrf2 activator: 27%

How did C[C@H]1CCC[C@@H](O)CCC/C=C/c2cc(O)cc(O)c2C(=O)O1 do in these assays?
A549 tox: -8%; B2AR arrestin: 0%; miR-21 reporter: 29%; Nrf2 block: inconclusive; Nrf2 activator: 0%

What do the screens show for `CC(C)c1oc(=O)cc2c1[C@@H](O)[C@H]1OC(=O)[C@@]3(C)CC[C@@H](O)[C@@]2(C)C13` (some centres undefined)?
A549 tox: inconclusive; B2AR arrestin: 0%; miR-21 reporter: 12%; Nrf2 block: 18µM*; Nrf2 activator: -3%

How did CC(=O)OC(C)(C)/C=C/C(=O)[C@](C)(O)C1[C@H](O)C[C@@]2(C)C3CC=C4C(C[C@H](O)C(=O)C4(C)C)[C@]3(C)C(=O)C[C@]12C (some centres undefined) do in these assays?
A549 tox: 0.65µM*; B2AR arrestin: 0%; Nrf2 block: inconclusive; Nrf2 activator: -3%
